We go through 40 compounds from PubChem BioAssay AID720553 (National Center for Advancing Translational Sciences (NCATS), 2013).

Out of some 340,000 compounds screened, about 3,300 (0.97%) were called active.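 Rule for the calls: active = maximum activity change below -70%; inconclusive = maximum activity change from -70% to -50%; inactive = maximum activity change above -50%.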 Shown is part of a subset that was picked to be rich in actives.
% is set by controls: 0 for no effect and ±100 for the full control effect.

The test system of the test is Potassium voltage-gated channel subfamily H member 2, brain isoform KCNH2 3.1 (human). The experiment in a line: qHTS for Inhibitors of KCHN2 3.1: Mutant qHTS. Conditions: U2OS KCNH2 3.1, thallium flux FluxOr; stronger effect = lower value. From the text:
Many antipsychotic drugs that inhibit the neurotransmitter dopamine also bind to hERG1 channel which might help explain their antipsychotic activity but also produces cardiac side effects. The discovery of the novel KCNH2 3.1 isoform offers a potential new target for the development of antipsychotic drugs without cardiac side effects. This proposal will use a high throughput thallium flux assay developed for KCNH2 to screen compounds that modulate the activity of KCNH2 3.1. The wild type KCNH2 channel will also be screened in parallel to help define the selective modulators of this KCNH2 3.1 potassium channel. The resulting compounds will be validated in electrophysiology experiments. The availability of animal models will allow future testing in vivo for effects on memory and other aspects of animal physiology linked with psychosis. NIH Chemical Genomics Center [NCGC] NIH Molecular Libraries Probe Centers Network [MLPCN] MLPCN Grant: MH096539 Assay Submitter (PI): James Barrow, Johns Hopkins University, Lieber Institute for Brain Development
U2OS cells were resuspended in cell media containing 10% fetal calf serum (FCS) at a concentration of 2 million cells / mL. The solution was treated with the mutant (3.1) virus at 1.77 x 10^8 / mL and allowed to incubate at room temperature in the dark. After 4 hours of incubation, DMEM + 10% fetal bovine serum (FBS) was added to the cell solution. Three microliter was then dispensed into a 1536 tissue culture treated black assay plates which were incubated overnight at 37 C. Two microliter of loading buffer (HBSS + HEPES + Red40 dye quencher + FluxOr dye) was added and the assay plates were incubated for 45 min at room temperature in the dark. […] A stimulation buffer was added to the plate and the second kinetic read (2 min) was obtained. The rate constant was calculated from the kinetic reads and normalized to the positive and negative DMSO controls.
(Quantitative high-throughput screening tests each substance at several concentrations.)
Take `O=c1c2ccccc2nc(/C=C/c2ccc(F)cc2)n1-c1ccccc1O`: the activity change was -2.48% (inactive). The result for `N#Cc1ccc(Cn2cc(C(=O)c3ccco3)c3ccccc32)cc1` reads -80.8% (active); that for `NC(=O)Cn1cc(C(=O)c2ccccc2F)c2ccccc21`, 3.8% (inactive); that for `COc1cc(OC)cc(C2(C#N)CCN(C)CC2)c1`, 5.57% (inactive). The result for `Cc1ncoc1C(=O)NCC1=C(c2cccc3ccccc23)C[C@@H]2CC[C@H]1N2Cc1ccco1` reads -7.12% (inactive); that for `CCOC(=O)C1(Cc2ccc(Cl)cc2)CCN(C(C)CCn2cccn2)CC1` (stereo not given), -115% (active). `CC(Cc1ccccc1)NCCC(c1ccccc1)c1ccccc1` (stereo not given): the activity change was -112% (active). With `CC(Cc1ccccc1)NC=O` (stereo not given), the activity change is 13.6% (inactive). As to `COc1ccc2[nH]c3c(c2c1)CCN[C@H]3C`, the activity change is 2.31% (inactive). In the case of `OCC#CC[N+]1(CC#Cc2ccccc2)CCCC1` it was 13.7% (inactive). In the case of `CC1=CC(=Cc2sc3ccccc3[n+]2C)C=C(C)O1` it was -4.47% (inactive).

With `CC1CC=CCC12C(=O)NC(=S)NC2=O` (stereo not given), the activity change was 10.6% (inactive).

On to `c1ccc(CCN2CCC3(CC2)OCCO3)cc1`, for which the activity change is -0.723% (inactive). The result for `COC(=O)C1=C(c2ccc(F)cc2OCc2ccccc2)C[C@@H]2CC[C@H]1N2C(=O)NCc1ccc(C(C)(C)C)cc1` reads -19.4% (inactive); that for `Cc1cc(C)cc(NC(=S)NC2CC3CCCC(C2)N3Cc2cccs2)c1` (stereo not given), -73.1% (active). For the compound `COc1cccc(CN2CCCC(C(=O)c3ccccc3SC)C2)c1O` (stereo not given), the activity change is -72.3% (active).

`COC(=O)C1=C(c2ccc(C(C)=O)cc2)C[C@@H]2CC[C@H]1N2C(=O)NCCNC(C)=O`: the activity change is 21.5% (inactive). In the case of `CCN1c2nc3c(C)cccn3c(=O)c2CC2(C(=O)N(C)C(=O)N(C)C2=O)C1C` (stereo not given) it was -4.08% (inactive); in that of `CC1(C)C(c2ccccc2)=NC(c2cccnc2)=[N+]1[O-]`, 0.45% (inactive); in that of `CSC1=NP(=S)(SC)N(C)c2nc3n(c21)CCC3` (stereo not given), -5.66% (inactive). As to `CSc1ccc(C(=O)C2CCCN(Cc3ccn[nH]3)C2)cc1` (stereo not given), the activity change was -19% (inactive). The result for `CNC(=O)O/N=C(\N)Cc1csc2ccc(Cl)cc12` reads 4.55% (inactive). Regarding `CCOC(=O)C1(c2ccccc2)CCN(CC(O)c2ccc(NC(C)=O)cc2)CC1` (stereo not given), the activity change was -5.82% (inactive). Turning to `CC(C)c1ccc(OCC(=O)N2CCN(C)CC2)c(Br)c1`, the activity change is -93.1% (active). Take `COP(=O)(OC)C(NC(=O)c1ccc(C)cc1)C(Cl)(Cl)Cl` (stereo not given): the activity change is 10.5% (inactive).

In the case of `COC(=O)CN1C(=O)C2(C(C(=O)OC)=C(N)Oc3ccccc32)C2=C1CC(C)(C)CC2=O` (stereo not given), the activity change is -17.7% (inactive).

For `CC(=O)NC(=O)NC(C)Cc1ccccc1` (stereo not given), the activity change is -18.9% (inactive). As for `CC(=C1C(=O)c2ccccc2C1=O)N1CCN(CCN=Cc2c(O)n(C)c(=O)n(C)c2=O)CC1`, the activity change is 10.3% (inactive). In the case of `CN1CCN(C(=O)COc2ccc(C(C)(C)C)cc2Br)CC1`, the activity change is -2.07% (inactive). In the case of `CC1C2Cn3c(nc4ccccc43)C1N(C)O2` (stereo not given) it was 20.5% (inactive); in that of `c1ccc(CCNC2CCCCCC2)cc1`, 12.5% (inactive). `CCOC(=O)C1(CCc2ccccc2)CCN(Cc2ccco2)CC1`: the activity change is -96.9% (active). In the case of `COC(=O)C1=C(c2ccc(F)cc2OCc2ccccc2)C[C@@H]2CC[C@H]1N2C(=O)NCc1ccc2[nH]ccc2c1` it was 1.25% (inactive); in that of `COc1ccc(C(=O)C2CCCN(Cc3ccc(C)s3)C2)cc1OC` (stereo not given), -13% (inactive); in that of `COC(=O)C1=C(c2ccc(F)cc2OCc2ccccc2)C[C@@H]2CC[C@H]1N2C(=O)NCc1ccc(OC)c(OC)c1`, -73.8% (active). The result for `c1ccc(C2NCc3ccccc3-n3cccc32)cc1` (stereo not given) reads 12.2% (inactive); that for `Cn1c(O)c(C=Nc2ccc3c(c2)CCC3)c(=O)n(C)c1=O`, -17.3% (inactive); that for `CC(C)c1ccc(OCC(=O)N2CCCN(C)CC2)cc1`, 10.3% (inactive). The result for `CC(=CCOc1ccc2ccc(=O)oc2c1)C1=CC(=O)C(C)(C)O1` reads 4.08% (inactive); that for `CN(C)c1nc(N(C)C)nc(N(C#N)CCCl)n1`, -8.4% (inactive).
